In PubChem BioAssay (NCATS):
Results filed as inconclusive are left out. Where a call stands in place of a potency, no number is given. A number with no mark means an inactive call. Calls of active or inactive are those of the source. The call rests on the fitted dose curve; in most records, active means well fitted curve in the direction sought with a large enough effect; inconclusive means small, poorly fitted or top-dose-only effect, or another doubt; inactive means no such curve, though single readings can be large; an effect the other way counts as inactive or inconclusive.

Legend:
[1] = qHTS for Inhibitors of Plasmodium falciparum (7G8) proliferation (AID 504316); further: nearly all actives have a fitted effect of over 65% in size; further: potency means the concentration at half of the fitted maximal effect
Procedure, shortened: (§1)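 Parasite growth measured as SYBR Green DNA fluorescence (ex 485, em 535 nm) after overnight lysis following 72 h culture at 37 °C, 0.3% parasitemia, 2.5% hematocrit. Values normalized against DMSO and 0.29 uM artemisinin controls, with plate-stack correction.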

[2] = qHTS for Inhibitors of Plasmodium falciparum (HB3) proliferation (AID 504318); further: nearly all actives have a fitted effect of over 60% in size; further: potency means the concentration at half of the fitted maximal effect
Procedure, shortened: as §1

[3] = qHTS for Inhibitors of Plasmodium falciparum (GB4) proliferation (AID 504315); further: nearly all actives have a fitted effect of over 50% in size
Procedure, shortened: as §1

[4] = qHTS for Inhibitors of Plasmodium falciparum (CP250) proliferation (AID 504320)
Procedure, shortened: as §1

SMILES | Potency [1] | Potency [2] | Potency [3] | Potency [4]
CCCCS(=O)(=O)N1C2=NC(C(=O)OC)=C(C(=O)OC)[C@@H]3N(Cc4ccccc4)c4ccccc4[C@]23C[C@H]1C(=O)OC | 1510 nM (active) | 2390 nM (active) | – | –
COC(=O)CCCC1=CC2=C(c3ccccc3)C(=O)C(C)(OC(=O)C3CCCC3)C(=O)C2=CN1CCc1c[nH]c2ccccc12 (configuration not stated) | inactive | – | inactive | inactive
CC(=O)OC[C@H]1O[C@H](C#Cc2ccc(C)cc2C)C=C[C@H]1OC(C)=O | 1690 nM (active) | – | – | inactive
COc1cc2c(cc1OC)[C@@H]1O[C@](CCCCN3C(=O)c4ccccc4C3=O)(C2)OC2=C1C(=O)CCC2 | 1690 nM (active) | – | – | inactive
COC(=O)C(C(=O)OC)[C@@H]1c2ccccc2[C@H]2C(=C[C@@H](C)[C@H]3C(=O)N(c4ccccc4)C(=O)[C@H]32)N1C(=O)OC | inactive | inactive | – | inactive
